Compounds without any hit were thinned out: in the full panel of roughly 83,000, 20% have a hit.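 Each cell line was grown in a 96-well plate and treated with one concentration of compound for 48 hours. Values below 10 were considered active.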 Unmarked numbers belong to inactive results. Active and inactive are the calls of the source.

Common to all, as to test: NCI-60 one-dose screen, 48 h (100 = growth as untreated, 0 = no growth, -100 = all killed)
One assay relates to HCT-15 colon. The note with it: 10 µM unless noted.
The subject of another assay is HT29 colon. The note with it: 10 µM unless noted.
A further assay concerns SNB-75 CNS. Conditions: 10 µM unless noted.
Another assay has as its system SNB-19 CNS. The note with it: 10 µM unless noted.
For the next assay, the system named is U251 CNS. Conditions: 10 µM unless noted.
A further assay deals with PC-3 prostate. Conditions: 10 µM unless noted.
For another assay, the system named is SK-MEL-5 melanoma. The note with it: 10 µM unless noted.
For another assay, the system named is UACC-62 melanoma. The note with it: 10 µM unless noted.
For another assay, the system named is LOX IMVI melanoma. Conditions: 10 µM unless noted.
The next assay deals with SK-MEL-28 melanoma. Conditions: 10 µM unless noted.
The test system of a further assay is SK-MEL-2 melanoma. The note with it: 10 µM unless noted.
In a further assay the test system is EKVX NSCLC. The note with it: 10 µM.
For another assay, the system named is SN12C renal. The note with it: 10 µM unless noted.
In the next assay the test system is UO-31 renal. The note with it: 10 µM unless noted.
For another assay, the system named is TK-10 renal. Conditions: 10 µM unless noted.
The next assay concerns ACHN renal. The note with it: 10 µM unless noted.
A further assay has as its system CAKI-1 renal. Conditions: 10 µM unless noted.
The next assay deals with A498 renal. Conditions: 10 µM unless noted.
A further assay has as its system CCRF-CEM leukemia. The note with it: 10 µM.
The next assay deals with MOLT-4 leukemia. The note with it: 10 µM unless noted.

On to `COc1cc(-c2c3c(cn2CCN2CCCCC2)-c2oncc2CC3)cc(OC)c1OC`, for which the growth in the assay with HCT-15 colon was 98.3%; in the assay on HT29 colon, 84%; in the assay with SNB-75 CNS, 81.4%; with SNB-19 CNS it was 99.8%; with U251 CNS, 101%; in the assay with PC-3 prostate, 89.7%. Moreover, the growth was 98.3% in the assay on SK-MEL-5 melanoma; 90.4% in the assay on UACC-62 melanoma; 97.7% with LOX IMVI melanoma; 100% in the assay with SK-MEL-28 melanoma; 106% in the assay with SK-MEL-2 melanoma; 102% in the assay with EKVX NSCLC. The growth with SN12C renal was 101%; in the assay with UO-31 renal, 80.2%; with TK-10 renal, 100%; with ACHN renal, 89.7%; in the assay on CAKI-1 renal it was 87%; in the assay with A498 renal it was 90.9%. Also, the growth is 103% in the assay with CCRF-CEM leukemia and 100% with MOLT-4 leukemia.
For `CC(=O)Nc1ccc(CC#N)cc1Br`, the growth was 105% in the assay with HCT-15 colon; 104% with HT29 colon; 91% in the assay on SNB-75 CNS; 103% with SNB-19 CNS; 104% in the assay on U251 CNS; 95.6% in the assay on PC-3 prostate. For the same compound, the growth is 97.8% in the assay with SK-MEL-5 melanoma; 99.6% in the assay with UACC-62 melanoma; 106% in the assay on LOX IMVI melanoma; 114% with SK-MEL-28 melanoma; 106% in the assay on SK-MEL-2 melanoma; 112% in the assay on EKVX NSCLC. Further, the growth in the assay with SN12C renal was 107%; with UO-31 renal, 95%; in the assay on TK-10 renal it was 96.4%; in the assay on ACHN renal, 109%; with CAKI-1 renal it was 96.5%; in the assay on A498 renal, 79.9%. The growth with CCRF-CEM leukemia was 107%; in the assay with MOLT-4 leukemia it was 118%.
`CC(=O)Nc1nc(C)c(C(=O)NNC(=O)Nc2ccccc2)s1`: the growth in the assay with HCT-15 colon is 96.7%; with HT29 colon, 99%; in the assay on SNB-75 CNS, 98.4%; in the assay on SNB-19 CNS it was 93.9%; with U251 CNS it was 102%; with PC-3 prostate, 85.2%. For the same compound, the growth is 97% with SK-MEL-5 melanoma; 78.1% in the assay on UACC-62 melanoma; 97.9% in the assay with LOX IMVI melanoma; 105% in the assay with SK-MEL-28 melanoma; 29.9% with SK-MEL-2 melanoma; 153% in the assay with EKVX NSCLC. Further, the growth is 92.3% in the assay on SN12C renal; 77.7% in the assay on UO-31 renal; 159% in the assay with TK-10 renal; 93.3% in the assay with ACHN renal; 140% in the assay with CAKI-1 renal; 90.7% with A498 renal. Further, the growth in the assay with CCRF-CEM leukemia was 79.8%; with MOLT-4 leukemia, 115%.
Take `CCc1ccc(C(=Nc2ccc(N(C)C(=O)CN3CCN(C)CC3)cc2)c2c(O)[nH]c3ccc(C(=O)OC)cc23)cc1`: the growth in the assay with HCT-15 colon was -73.2% (active); with HT29 colon it was -66.3% (active); with SNB-75 CNS, -97.3% (active); in the assay on SNB-19 CNS, -84.9% (active); with U251 CNS, -75.1% (active); with PC-3 prostate, -60.9% (active). In addition, the growth in the assay on SK-MEL-5 melanoma was -98.1% (active); in the assay with UACC-62 melanoma, -57.5% (active); in the assay with LOX IMVI melanoma, -93.9% (active); in the assay with SK-MEL-28 melanoma, -87.3% (active); in the assay on SK-MEL-2 melanoma it was -55.4% (active); in the assay on EKVX NSCLC, -17.4% (active). Moreover, the growth was -57.4% (active) in the assay on SN12C renal; -94.9% (active) in the assay on UO-31 renal; -64.7% (active) in the assay with TK-10 renal; -69.1% (active) in the assay with ACHN renal; -82.9% (active) in the assay on CAKI-1 renal; -82.2% (active) in the assay with A498 renal. Moreover, the growth in the assay on CCRF-CEM leukemia is -15.5% (active); in the assay on MOLT-4 leukemia, -37.6% (active).
As to `COc1ccc(-n2nnnc2-c2cn[nH]c2C(F)(F)F)cc1`, the growth was 110% in the assay on HCT-15 colon; 93.1% with HT29 colon; 102% with SNB-75 CNS; 101% with SNB-19 CNS; 94.8% in the assay on U251 CNS; 105% in the assay with PC-3 prostate. Besides, the growth was 94.4% with SK-MEL-5 melanoma; 83.6% in the assay with UACC-62 melanoma; 95.6% with LOX IMVI melanoma; 96.2% with SK-MEL-28 melanoma; 92.4% in the assay on SK-MEL-2 melanoma; 90.3% with EKVX NSCLC. The growth is 104% with SN12C renal; 92.9% in the assay with UO-31 renal; 113% with TK-10 renal; 99.3% in the assay with ACHN renal; 92.5% in the assay on CAKI-1 renal; 83.2% in the assay on A498 renal. Besides, the growth was 98.3% with CCRF-CEM leukemia and 79% in the assay with MOLT-4 leukemia.
Take `CC1(C)NCCC[C@]2(C)[C@H]3CC=C4[C@@H]5C[C@](C)(COC(=O)c6ccccc6C(=O)O)CC[C@]5(C)CC[C@@]4(C)[C@]3(C)CC[C@@H]12`: the growth in the assay with HCT-15 colon was 43.8%; with HT29 colon it was 9.9% (active); in the assay with SNB-75 CNS, 74.7%; in the assay on SNB-19 CNS, 68.9%; in the assay on U251 CNS, 41.1%; in the assay on PC-3 prostate, 43.1%. Further, the growth with SK-MEL-5 melanoma was 77.5%; with UACC-62 melanoma, 88.2%; in the assay with LOX IMVI melanoma, 54.4%; with SK-MEL-28 melanoma, 93.4%; in the assay on SK-MEL-2 melanoma, 83.5%; in the assay on EKVX NSCLC it was 86.7%. Further, the growth in the assay on SN12C renal is 65.5%; with UO-31 renal it was 87.4%; in the assay with TK-10 renal it was 36%; in the assay on ACHN renal it was 43.3%; with CAKI-1 renal, 86%; with A498 renal, 107%. The values for the growth in the assay with CCRF-CEM leukemia and in the assay with MOLT-4 leukemia were 35.8% and 20.5%, respectively.
On to `CCn1cc(C(=O)O)c(=O)c2cc(F)c(N3CCN(S(=O)(=O)c4ccc(Cl)cc4)CC3)cc21`, for which the growth with HCT-15 colon was 15.7%; in the assay with HT29 colon, 7.87% (active); in the assay on SNB-75 CNS, 41.8%; with SNB-19 CNS it was 20.6%; in the assay on U251 CNS, 12%; in the assay with PC-3 prostate, 25.3%. The growth in the assay on SK-MEL-5 melanoma was 26.6%; with UACC-62 melanoma, 21.5%; in the assay on LOX IMVI melanoma, 19.9%; in the assay on SK-MEL-28 melanoma it was 44.6%; with SK-MEL-2 melanoma, 43.8%; with EKVX NSCLC, 78.1%. Moreover, the growth in the assay on SN12C renal is 11.6%; in the assay with UO-31 renal, 51.1%; in the assay with TK-10 renal, 53.6%; in the assay with ACHN renal, 28.7%; with CAKI-1 renal, 43.6%; in the assay with A498 renal it was -6.18% (active). In addition, the figures for the growth in the assay with CCRF-CEM leukemia and with MOLT-4 leukemia were -0.845% (active) and 23.6%, respectively.
As to `COc1cc(OC)c2c(=O)cc(-c3ccccc3)oc2c1`, the growth with HCT-15 colon is 105%; with HT29 colon, 97.1%; with SNB-75 CNS it was 91.8%; in the assay on SNB-19 CNS, 94.3%; with U251 CNS, 92.2%; in the assay on PC-3 prostate, 81.1%. In addition, the growth in the assay with SK-MEL-5 melanoma is 95.9%; with UACC-62 melanoma, 77.7%; in the assay with LOX IMVI melanoma, 97.5%; in the assay with SK-MEL-28 melanoma it was 106%; in the assay with SK-MEL-2 melanoma it was 103%; in the assay on EKVX NSCLC, 103%. Also, the growth in the assay on SN12C renal is 93%; in the assay on UO-31 renal, 70.2%; in the assay with TK-10 renal it was 85.9%; in the assay on ACHN renal it was 103%; with CAKI-1 renal, 86.4%; in the assay with A498 renal, 77.1%. Besides, the growth in the assay on CCRF-CEM leukemia was 26.9%; with MOLT-4 leukemia it was 80.4%.

The values are drawn from PubChem BioAssay (NCI).
